# About 430 (29%) of roughly 1,500 compounds were called active. The rule behind the calls is not given here. A selection follows. Where a call stands in place of a potency, no number is given. Potency and affinity values are given separately.
# Assay: insulin secretion activators without glucose, dose response, counter-screen for glucose-dependent insulin secretion activators, cell-based, INS-1E, Gaussia luciferase, luminescence, cherry-pick (AID 977606)
# Details: INS-1E Gaussia luciferase insulin secretion, no glucose, 100% = twice neutral-control luminescence; series mostly up to 35 µM
row,Structure (SMILES),outcome
1,Cn1c(=O)c2[nH]c(SCc3ccccn3)nc2n(C)c1=S,inactive
2,O=C(NCCN1CCN(C(=O)c2ccccc2Cl)CC1)C(=O)NCc1ccccc1,inactive
3,CC(=O)Nc1nc(NCc2ccccc2Cl)n(-c2ccccc2)n1,inactive
4,CC(C)Nc1nc(Nc2ccc(C(N)=O)cc2)c2sccc2n1,inactive
5,CCSc1nnc2ccc(-c3cccs3)nn12,inactive
6,O=C(CCS(=O)(=O)c1ccc(Cl)cc1)Nc1ccc(N2CCOCC2)cc1,inactive
7,COc1ccc(/C=C/c2nc(C#N)c(NCCN(C)C)o2)cc1OC,inactive
8,CCOC(=O)C1(C)CCCCN1C(=O)c1cccc(Cl)c1 (stereo unspecified),inactive
9,CCCCNC(=O)C1(C)CCN1C(=O)c1cc2ccccc2s1 (stereo unspecified),inactive
10,CCc1nc(N)nc2c1C(=O)CC(C)(C)C2,inactive
11,CNc1ccc(-c2ccccc2OC)cn1,inactive
12,COc1ccc(CCN2C(=O)CC(Cc3ccccc3)C2=O)cc1OC (stereo unspecified),inactive
13,CCOC(=O)c1c(S(=O)(=O)NCCc2ccc(OC)c(OC)c2)c(C)n(C)c1C,inactive
14,COc1ccc(-c2nc3cccc(C)n3c2NCc2ccco2)cc1OC,inactive
15,COc1ccc(CCNC(=O)CCn2c(=O)c3ccccc3n(CC(=O)NCC3CCCO3)c2=O)cc1OC (stereo unspecified),inactive
16,COc1ccc(-c2noc(CCC(=O)Nc3cccnc3)n2)cc1OC,inactive

row,Structure (SMILES),outcome
1,Cc1cc(NS(=O)(=O)c2ccc(NC(=O)C(C)Oc3ccccc3Cl)cc2)no1 (stereo unspecified),inactive
2,CC1(C)CC(=O)C(C=NC2CC(C)(C)NC(C)(C)C2)=C(O)C1,inactive
3,COCCNc1nc(NC(C)C)nc2ccsc12,inactive
4,CCn1nnnc1NCc1ccc(OCc2c(F)cccc2Cl)c(OC)c1,inactive
5,COCCN1Cc2cccc(C(=O)NCc3ccccc3OC)c2C1=O,inactive
6,COc1cc2ccc(C(C)=O)cc2cc1OC,inactive
7,COc1ccc2ccc(=O)oc2c1CC=C(C)C,inactive
8,Cc1ccc(NC(=O)CN(C(=O)N2CCN(C)CC2)S(=O)(=O)c2ccc(C)cc2)cc1,inactive
9,FC(F)(F)c1cc(CCN2CCNC[C@@H]2Cc2ccccc2)cc(C(F)(F)F)c1,inactive
10,NC(=O)C1CCN(C(=O)CCNS(=O)(=O)c2ccccc2F)CC1,inactive
11,COc1ccccc1C(OC(=O)c1cccs1)C(=O)NCC1CCCO1 (stereo unspecified),inactive
12,CC(=O)Nc1cccc(-n2c(=O)n(Cc3ccccc3)c(=O)c3[nH]cnc32)c1,inactive
13,O=C(c1cccs1)N(Cc1cccc(F)c1)C1CCS(=O)(=O)C1 (stereo unspecified),inactive
14,C/C(=N/Oc1nc(C)cc(C)n1)c1ccc(F)cc1,inactive
15,C=CCn1c(O)c(N=NC(=O)CNC(=O)c2ccco2)c2ccccc21,inactive
